# Laboratory results from PubChem BioAssay AID1671190 (National Center for Advancing Translational Sciences (NCATS), 2021).
# Hit rate of the full screen: of about 580,000 compounds, about 6,100 (1.1%) were called active. About 15% were inconclusive and are not listed. The sample holds actives, similar compounds and a random draw of the others, so the mix is not that of the screen. Values without a mark were called inactive. Calls come from the whole dose curve; as a rule, active = well fitted inhibition curve with a large enough effect; inconclusive = small, poorly fitted or top-dose-only effect, or another doubt; inactive = no such curve, though single readings can be large or run the other way.
# Molecular target: Polyunsaturated fatty acid lipoxygenase ALOX12 (Homo sapiens) (UniProt P18054)
# Sequence (P18054 whole entry, looked up): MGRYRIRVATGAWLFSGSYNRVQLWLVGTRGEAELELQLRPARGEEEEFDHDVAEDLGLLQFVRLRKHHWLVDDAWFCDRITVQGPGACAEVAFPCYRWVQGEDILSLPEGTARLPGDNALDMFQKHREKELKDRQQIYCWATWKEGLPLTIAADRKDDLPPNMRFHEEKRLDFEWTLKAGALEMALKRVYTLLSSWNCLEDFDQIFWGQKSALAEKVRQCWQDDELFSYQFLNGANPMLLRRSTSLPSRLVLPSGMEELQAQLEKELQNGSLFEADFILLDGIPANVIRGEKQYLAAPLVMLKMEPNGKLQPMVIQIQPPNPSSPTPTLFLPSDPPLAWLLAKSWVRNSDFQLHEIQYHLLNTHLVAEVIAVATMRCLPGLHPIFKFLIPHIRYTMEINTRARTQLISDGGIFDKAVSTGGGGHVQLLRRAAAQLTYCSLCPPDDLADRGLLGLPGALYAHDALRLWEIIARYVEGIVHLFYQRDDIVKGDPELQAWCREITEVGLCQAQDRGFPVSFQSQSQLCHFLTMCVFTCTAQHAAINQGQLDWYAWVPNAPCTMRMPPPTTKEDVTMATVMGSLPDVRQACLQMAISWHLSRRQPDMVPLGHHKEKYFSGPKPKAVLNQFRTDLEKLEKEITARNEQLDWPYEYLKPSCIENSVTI
# Test: Primary qHTS assay for inhibitors of human arachidonate 12S-lipoxygenase (ALOX12): Round 2
# Details: purified 12hLO, xylenol orange hydroperoxide absorbance; series mostly up to 108 µM; activity change, negative = inhibition: at the top concentration
# Procedure, shortened: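 Purified human 12hLO (150 nM final) in 25 mM Hepes, 0.01% Triton X-100, pH 7.0 was preincubated 15 min at room temperature with compound. Then 40 uM arachidonic acid was added, 30 min. Hydroperoxide was read by Fe-XO absorbance ratio 573/405 nm.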
# % is set by controls: 0 for no effect and ±100 for the full control effect; potency is the fitted concentration of half-maximal effect.
Structure (SMILES),"activity change, negative = inhibition",Potency
CCc1nnsc1C(=O)N(C)CCOc1ccccc1,-7.12%,
Cc1ccc(C)c(Oc2coc3cc(OC(=O)C(C)C)ccc3c2=O)c1,-5.82%,
C/C(=N\NC(=S)NCc1ccccc1)C1CCCCC1,,39.8 µM (active)
COc1ccc(/C=N/OCc2ccccc2C#N)c(OC)c1,10.2%,
CCOc1ccc(-c2nc(CN3CCN(C(=O)Nc4ccccc4OC)CC3)c(C)o2)cc1,-12%,
O=C(NN=CC=Cc1ccccc1)C(O)C(O)C(=O)NN=CC=Cc1ccccc1 (stereo not given),-0.942%,
CNC(=O)NC(=O)CSc1nnc(-c2ccc(F)cc2)n1CC1CCCO1 (stereo not given),-1.78%,
COc1cc(S(=O)(=O)Nc2ccccc2OC)ccc1NC(C)=O,-2.8%,
CCn1cc(C#N)c(=O)n(Cc2noc(-c3ccc(Cl)cc3)n2)c1=O,-30.4%,
C/C(=N\NC(=O)Cc1ccccc1[N+](=O)[O-])c1cccnc1,434%,
Cc1ccc2nc(-c3ccco3)c(Cc3cccc(Cl)c3)n2c1,,25.1 µM (active)
CCOC(=O)/C(=C/c1ccc(Cl)s1)c1nccn1C,-9.62%,
COc1ccc(C2Cn3cnc(-c4nc(-c5ccc(OC)cc5OC)no4)c3CO2)cc1 (stereo not given),0.752%,
COCCN1C(=O)C(=O)/C(=C(/O)c2ccc(S(=O)(=O)N3CCOCC3)cc2)C1c1ccc(OC)c(OC)c1 (stereo not given),-19.4%,
CCN1C(=O)COc2ccc(NC(=O)c3cc(=O)c4cc(Cl)c(C)cc4o3)cc21,6.24%,
CCc1ccc(C(=O)Nc2ccccc2C#N)s1,-101%,
CCCNC(=O)CC1COCCN1C(=O)CCc1c(C)nc(=O)[nH]c1C (stereo not given),4.55%,
Cc1nnc(SCC(=O)NNC(=O)c2ccc(Cl)cc2)n1CC1CCCO1 (stereo not given),0.528%,
Cc1cnc(CNc2cc(-c3c(C)noc3C)ncn2)cn1,-20.8%,
O=C(Nc1nc(-c2ccncc2)cs1)C1COc2ccccc2O1 (stereo not given),,14.1 µM (active)
O=C1[C@@H]2C[C@@H](CN2Cc2ccc3ccccc3n2)Oc2ccccc2N1Cc1ccccc1,,8.91 µM (active)
Cc1cc2nc(-c3ccc(NC(=O)c4cc5ccccc5o4)cc3)oc2cc1C,-10.3%,
CC(NS(=O)(=O)c1ccc(F)cc1Cl)C(=O)N1CCCC1 (stereo not given),1.67%,
O=C(NC(c1ccc(-c2ccccc2)cc1)c1cnccn1)C1CCN(CCOc2ccc(Cl)cc2Cl)CC1 (stereo not given),,44.7 µM (active)
CCCc1nc2c(-c3ccc(Cl)cc3)c(C)[nH]n2c(=O)c1Cl,-11.8%,
COc1ccc(C2CC(=O)c3cnc4c(c3C2)c(=O)[nH]c(=O)n4CCC(C)C)cc1 (stereo not given),-3.93%,
CC(C)CCN1CC2(CCCN(C(=O)c3ccn(C)c(=O)c3)C2)CCC1=O (stereo not given),-3.41%,

Structure (SMILES),"activity change, negative = inhibition",Potency
CC1(C)CC(=O)C2=C(C1)OC1=C(C(=O)CC(C)(C)C1)C2c1ccc(-c2ccc3c(c2)COC3=O)o1,-18.4%,
O=C(CCc1c[nH]c2ccccc12)NCCc1cccnc1,-7.37%,
CN(CCOc1ccccc1)C(=O)c1cc(-c2ccco2)nc2ccccc12,,31.6 µM (active)
CC(C)c1ccc(C2CC(=O)N3CN(C4CCCCC4)CSC3=C2C#N)cc1 (stereo not given),,17.8 µM (active)
O=C(CCC1CCN(S(=O)(=O)c2ccccc2)CC1)NCCc1ccccc1,17.6%,
CCOc1ccc2[nH]c(=S)sc2c1,,35.5 µM (active)
CCN1C(=O)[C@H]2[C@@H](c3ccc(-c4ccc(F)cc4)cc3)N[C@@](Cc3ccccc3)(C(=O)OC)[C@H]2C1=O,-4.83%,
COc1cccc(C2CC(=O)Nc3nc(N)sc32)c1OCc1ccccc1 (stereo not given),,7.94 µM (active)
O=C(c1ccc(F)c(F)c1)N1CCC([C@@H]2CNC[C@H]2CO)CC1,9.14%,
COc1ccc(/C(O)=C2/C(=O)C(=O)N(CC3CCCO3)C2c2ccc(OC)c(OC)c2)cc1 (stereo not given),,17.8 µM (active)
C=CCNC(=O)O[C@@H]1CC[C@]2(C)C(CC[C@@H](O)[C@H]2CC(=O)N2CCC[C@H]2CO)[C@]1(C)CO (stereo not given in full),4.47%,
Cc1[nH]c2ccccc2c1C(=O)C(C)Sc1ccc2c(c1)OCCCO2 (stereo not given),,14.1 µM (active)
CSc1nc(-c2cccs2)cc(C(F)(F)F)n1,-24.3%,
Cc1cc2ccccc2n1CC(=O)Nc1ccc(Oc2ccccc2)cc1,-0.868%,
CCS(=O)(=O)n1nc(-c2ccccc2)nc1SCc1ccccc1,,28.2 µM (active)
CCc1ccc(NC(=O)Cc2nc(-c3c(N)n(C)c(=O)n(C)c3=O)cs2)cc1,-21.8%,
C=C(Br)CNCc1ccccc1,-24.8%,
CC1CCCC(NC(=O)c2c(F)cccc2F)C1C (stereo not given),5.84%,
CC(=O)C1=C(O)C(=O)N(c2cccnc2)C1c1ccc([N+](=O)[O-])cc1 (stereo not given),-19.4%,
C#CCOC(=O)c1cccc(C(=O)O)c1,-28.2%,
CC(C)=CCc1ccc(O)c(=O)cc1C(C)C,,25.1 µM (active)
S=C(NCc1ccccc1)Nc1ccc(NC(=S)NCc2ccccc2)c(Cl)c1,-3.77%,
Cc1nc(N2CCN(CC(=O)N3CCCC3)CC2)c(C#N)c2c1COC(C)(C)C2,0.987%,
CC1(C)Cc2ccccc2-c2[nH]c(=S)[nH]c(=O)c21,,7.94 µM (active)
CCc1nnc(SCC(=O)Nc2ccccc2OC)n1-n1cccc1,0.0227%,
O=C(Cc1cccc(F)c1)NC1CCC(c2ccccc2)CC1 (stereo not given),21.6%,
CN1c2ccc(C=O)c3c(C=O)ccc(c23)N(C)C1(C)C,,28.2 µM (active)

Structure (SMILES),"activity change, negative = inhibition",Potency
CC(C)Oc1ccc(Cc2n[nH]c(=S)n2Cc2ccccc2)cc1Cl,-6.13%,
COc1ccc(NC(=O)CN(C)C(=O)c2nc(-c3ccccc3)oc2C)cc1,-28.5%,
NCC(=O)N1CCCC2(Cc3ccccc3CN2C(=O)c2cccc(Cl)c2)C1 (stereo not given),42.1%,
CC(C)Oc1ccc(NC(=O)c2cc3ccccc3o2)cc1,0.347%,
Cc1cccc(NC2=NC(c3cccnc3)n3c(nc(C)cc3=O)N2)c1 (stereo not given),39.2%,
CC1CCCCC1NC(=O)CSc1nnc(-c2ccncc2)n1CCCN(C)C (stereo not given),,0.355 µM (active)
COc1ccccc1-c1cc(NCc2cccs2)ncn1,-0.248%,
CCCOc1ccc(C2C(C(=O)c3ccc(C)o3)=C(O)C(=O)N2CCCn2ccnc2)cc1 (stereo not given),-23.1%,
O=C(CCS(=O)(=O)c1ccc2c(c1)CCN2C(=O)C1CC1)Nc1ccc(F)c(F)c1,-11%,
CC1(C)N=C(SCc2ccccc2Cl)c2ccccc2N1,-9.25%,
O=C(c1cccnc1)N(c1cc2sc(=O)oc2c2ccccc12)S(=O)(=O)c1ccccc1,,15.8 µM (active)
COc1cc(CN2C[C@@H](CO)[C@H](c3nc(C)no3)C2)ccc1F,24.8%,
CCCn1nc(C(=O)Nc2sc3c(c2C(N)=O)CCC3)c2ccccc2c1=O,-4.24%,
O=C(C[C@@H]1CCNC[C@@H]1Cc1cc(-c2ccc(F)cc2)on1)NCCN1CCOCC1,10.7% [at 176 µM],
COc1ccc(/C=C2/S/C(=N/N=C3\CC4CCC3(C)C4(C)C)NC2=O)cc1 (stereo not given),12.3%,
Cc1cc(CN2CCN(Cc3nc(C(C)(C)C)no3)CC2)no1,2.24%,
Cc1ccc(-c2nnc(SCc3ncc(-c4ccccc4)o3)o2)cc1,6.49%,
CCOC(=O)C[C@H]1c2ccc(C(F)(F)F)cc2S(=O)(=O)N1c1ccccc1,-16.8%,
C/C(=N\NC(=O)CNC(=O)C(c1ccccc1)c1ccccc1)c1ccc(C)cc1,11%,
CCN(CC)C(=O)C1=C(C)N(Cc2ccc(F)cc2)C(=O)C(CC(=O)NC2CCCC2)C1 (stereo not given),-0.0623%,
COc1ccc(C)cc1CN(C)C(=O)CCn1ccc2ccccc21,-19.6%,
O=C(CSc1nc2ccc(NC(=O)c3ccc(F)cc3)cc2s1)NC1CCCCC1,,3.98 µM (active)
O=C(Nc1ccc(S(=O)(=O)Nc2ncccn2)cc1)C12CC3CC(CC(C3)C1)C2,1.9%,
CCN(CC)S(=O)(=O)c1ccc(Sc2nnc(C)s2)nc1,35.8%,
COc1ccccc1CCNS(=O)(=O)c1ccc(N2C(=O)C(C)(C)CS2(=O)=O)cc1,-48.1%,
CCn1nc(C)cc1-c1nn2c(-c3cccc(Cl)c3Cl)nnc2s1,62.2%,
COc1cccc(-c2nc3n(n2)C(c2ccccc2Cl)C(C(N)=O)=C(C)N3)c1 (stereo not given),337%,

Structure (SMILES),"activity change, negative = inhibition",Potency
CC(C(=O)NC1CCS(=O)(=O)C1)N1C(=O)/C(=C/c2ccc(Cl)cc2)SC1=S (stereo not given),,35.5 µM (active)
COc1ccc(Oc2c(C)oc3cc(OCC(=O)N4CCNC(=O)C4)ccc3c2=O)cc1,-1.25%,
Cc1cccc(NC(=O)c2ccc3nc(C(C)C)oc3c2)c1C,-22.6%,
N#Cc1ccc(CN2C[C@@H]3C[C@H]2C(=O)Nc2ccccc2O3)cc1,11.6% [at 176 µM],
CO[C@@H]1COCC[C@H]1NC(=O)CCCc1nc(-c2ccccc2C)no1,25%,
Cc1nn(CC(O)COc2ccccc2)c(=O)c2ccccc12 (stereo not given),10.9%,
CC(C)C(=O)Nc1ccc(-c2nc3ccccc3o2)cc1,-38.4%,
Cc1ccc(-n2nnc(C(=O)NCC(C)C)c2C)cc1Cl,-28.3%,
Fc1ccc(OC2CN(Cc3cccnc3)C2)c(F)c1,10.3% [at 12.5 µM],
Cc1ccc(NC(=O)c2c(NC(=O)CCC(=O)O)sc3c2CCCCC3)cc1,,20 µM (active)
COCCN1C(=O)[C@@H]2C[C@@H](CN2C(=O)Nc2ccccc2)Oc2ccccc21,-7.35% [at 176 µM],
CCCCCCCC1CCC(c2ccc(-c3ccc(CCCC)cn3)cc2)CC1 (stereo not given),8.25%,
COc1ccc2c(C)c(-c3cccc4ccccc34)c(=O)oc2c1,-4.87%,
CCCOc1c(OC)cccc1C1CC(=O)Nc2c1c(C)nn2-c1ccc(OC)nn1 (stereo not given),-23.2%,
Cc1ccc(-c2c3c(=O)n(C)c(=O)n(C)c3c3n2C(C)(C)COC3c2ccc(C)cc2O)cc1 (stereo not given),,6.31 µM (active)
COc1ccc(C2/C(=C(/O)c3ccc(OC(C)C)cc3)C(=O)C(=O)N2CCCN2CCOCC2)cc1 (stereo not given),-14.3%,
S=C(NCCc1ccc(Cl)cc1)Nc1ccc(Oc2ccccc2)cc1,,17.8 µM (active)
Cc1ccc(-c2c3c(nc4sc5c(c24)CCC5)-c2cc(F)ccc2S(=O)(=O)C3)cc1,5.98%,
S=C(NCCCc1cnc[nH]1)NCCCN(Cc1ccc(Cl)c(Cl)c1)c1ccc(Br)cn1,,22.4 µM (active)
Cc1ccccc1/C=C/C(=O)NC(C)CO (stereo not given),31.2%,
O=[N+]([O-])c1cc(Cl)cc(/C=N/NC(=S)Nc2cc(S(=O)(=O)N3CCOCC3)ccc2Cl)c1O,,25.1 µM (active)
O=C(CN(Cc1ccccc1)C(=O)c1ccc2c(c1)OCCO2)NCc1ccc2c(c1)OCO2,-24.4%,
CC(NC(=O)Cn1nc(C(N)=O)c2ccccc2c1=O)c1ccccc1 (stereo not given),,35.5 µM (active)
COc1ccc(-c2ccnc(N[C@H]3CO[C@H]4[C@@H]3OC[C@H]4OC(=O)Nc3cccc4ccccc34)n2)cc1,12.3%,
